Assay outcomes from PubChem BioAssay.
JMJD2E inh: blocks human JMJD2E demethylase activity. B2RXH2. JMJD2E catalytic domain, FDH-coupled NADH fluorescence (FDH is formaldehyde dehydrogenase). Potency, µM (top dose mostly 57.1 µM), inactives show at the highest dose activity change, negative = inhibition, usual class: inhibitors. 230,000 compounds, 1.6% hits. AID 2147; active = well fitted inhibition curve with a large enough effect, not every such curve was filed as active; inconclusive = small, poorly fitted or top-dose-only effect, or another doubt; inactive = no such curve, though single readings can be large or run the other way;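 note: potency is the fitted concentration of half-maximal effect; 0% = wells with enzyme and -100% = buffer wells without enzyme; nearly all actives have a fitted effect of over 50% in size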
Target sequence (B2RXH2 1-337 limits assumed): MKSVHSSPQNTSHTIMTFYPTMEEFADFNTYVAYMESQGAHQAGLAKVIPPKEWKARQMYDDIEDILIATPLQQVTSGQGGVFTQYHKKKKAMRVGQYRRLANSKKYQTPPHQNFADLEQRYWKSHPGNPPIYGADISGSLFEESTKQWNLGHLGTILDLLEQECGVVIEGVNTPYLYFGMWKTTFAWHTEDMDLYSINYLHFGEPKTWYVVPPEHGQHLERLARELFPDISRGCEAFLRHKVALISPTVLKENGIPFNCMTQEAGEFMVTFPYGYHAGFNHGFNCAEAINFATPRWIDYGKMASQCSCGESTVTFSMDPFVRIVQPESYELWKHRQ
BAZ2B inh: BAZ2B (human) inhibition; Q9UIF8; AlphaScreen BAZ2B-H3K14Ac peptide displacement; Potency, µM (highest dose often 114 µM), without a hit: top-dose activity change, negative = inhibition, hits mostly inhibitors; 360,000 compounds, 4.4% hits; note: potency is the fitted concentration of half-maximal effect; % is set by controls: 0 for no effect and ±100 for the full control effect; nearly all actives have a fitted effect of over 60% in size
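AlphaScreen luminescence quantifies BAZ2B engagement of H3K14Ac peptide; the protein and biotinylated peptide are both at 50 nM final, buffer PBS pH 7.4 with 0.01% Tween-20, all steps at room temperature.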
JMJD2A Tudor inh: blocks the human JMJD2A Tudor domain; O75164; AlphaScreen JMJD2A-Tudor / H3K4me3 peptide binding; Potency, µM (doses to about 114 µM), without a hit: at the highest dose activity change, negative = inhibition, most hits filed as inhibitors; 390,000 compounds, 4.4% hits; AID 504339; note: potency is the fitted concentration of half-maximal effect; % is set by controls: 0 for no effect and ±100 for the full control effect; nearly all actives have a fitted effect of over 50% in size
HP1b binding inh: HP1-beta chromodomain-methylated histone interaction inhibition | P83916 | AlphaScreen HP1-beta / biotin-H3K9me3 peptide binding | Potency, µM (highest dose often 114 µM), for the others: top-dose activity change, negative = inhibition, actives largely listed as inhibitors | 390,000 compounds, 0.56% hits | AID 540317; note: potency is the fitted concentration of half-maximal effect; nearly all actives have a fitted effect of over 70% in size
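AlphaScreen: HP1-beta (50 nM) preformed 30 min with biotin-H3(1-18)K9me3 peptide (50 nM) in PBS pH 7.4, 0.01% Tween-20. Compound added for 30 min at RT, then streptavidin donor/nickel chelate acceptor beads (10 ug/mL) for 30 min.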
L3MBTL1 inh: inhibitors of human L3MBTL1; AlphaScreen L3MBTL1–H3K9me1 peptide binding; Potency, µM (doses to about 57.1 µM), inactives show at the top dose activity, negative = inhibition, actives largely listed as inhibitors; 230,000 compounds, 0.66% hits; note: potency is the fitted concentration of half-maximal effect; % is set by controls: 0 for no effect and ±100 for the full control effect; nearly all actives have a fitted effect of over 60% in size
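L3MBTL1 (50 nM) pre-complexed 30 min with biotinylated H3(1-15)K9me1 peptide (75 nM), then compounds added for 30 min at room temperature; AlphaScreen streptavidin donor/nickel chelate acceptor beads (10 ug/mL final) read after 30 min dark incubation.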
PI5P4K alpha inh: blocks human PI5P4K alpha kinase activity | P48426 | PI5P4Kalpha enzyme, ADP-Glo luminescence, 60 min; active compounds read low | max response, % | 330,000 compounds, 1.2% hits; active = max response of -50% or lower; inconclusive = between -30% and -50%; inactive = -30% or higher; note: value at the top dose of about 77 µM; % is set by controls: 0 for no effect and ±100 for the full control effect
Target sequence (P48426 whole entry, looked up): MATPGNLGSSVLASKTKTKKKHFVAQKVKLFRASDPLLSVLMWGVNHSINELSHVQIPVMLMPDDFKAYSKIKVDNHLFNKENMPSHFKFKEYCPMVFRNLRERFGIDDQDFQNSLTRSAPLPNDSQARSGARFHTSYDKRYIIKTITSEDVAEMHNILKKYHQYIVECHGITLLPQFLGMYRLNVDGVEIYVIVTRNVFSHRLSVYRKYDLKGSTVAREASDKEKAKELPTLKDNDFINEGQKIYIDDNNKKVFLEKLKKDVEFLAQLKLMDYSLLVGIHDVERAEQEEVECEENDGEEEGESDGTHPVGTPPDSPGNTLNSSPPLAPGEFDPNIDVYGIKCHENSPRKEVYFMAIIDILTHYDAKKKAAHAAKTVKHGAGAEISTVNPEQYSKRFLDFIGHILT
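Enzyme plus substrate dispensed, test compounds pinned in, then ATP (5 microM final) added. After 60 min at RT, ADP-Glo reagent 1 for 45 min and reagent 2 for 30 min preceded luminescence imaging.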
Starred values were filed as active, the others as inactive; ? = inconclusive; · = not tested or not shown; ! = not confirmed by another sample; [ ] = another dose, or the depositor's remark. An excerpt weighted towards active compounds, which were near 5.7% of everything screened. Unless noted, calls come from the whole dose curve; as a rule, active = well fitted inhibition curve with a large enough effect; inconclusive = small, poorly fitted or top-dose-only effect; inactive = no such curve, though single readings can be large or run the other way.

SMILES	JMJD2E inh	BAZ2B inh	JMJD2A Tudor inh	HP1b binding inh	L3MBTL1 inh	PI5P4K alpha inh
CC1=C(C(N)=O)C(c2cccc(F)c2)n2nc(SCc3ccccc3)nc2N1 (stereo unspecified)	·	3%	-1%	18%	·	·
CC1=C(C)/C(=N\OS(=O)(=O)c2ccc(C)cc2)C=CC1=O	-3%	25µM*	56µM*	?	?	-4
COc1ccc2c(c1)O[C@@H](c1ccc3c(c1)OCO3)[C@H](OC(=O)N[C@H]1CCCc3ccccc31)C2=O	6%	·	·	·	·	·
COC(=O)c1ccc(Nc2ncnc3c2nc2n3CCCC2)cc1	·	-7%	-15%	24%	·	·
CC(NC(=O)CN(C)Cc1nc2ccccc2c(=O)[nH]1)c1ccccc1 (stereo unspecified)	15%	48%	14%	32%	·	-7
O=C1/C(=C\c2ccco2)CCC/C1=C\c1ccco1	-6%	45µM*	45µM*	45µM*	3.5µM*	?
CC1=NN(c2ccc(S(=O)(=O)O)cc2Cl)C(=O)C1	10%	-2%	?	-1%	-4%	1
Cc1ccc(C)c(N2CCN(CCCNC(=O)Cn3cccc3C(=O)c3ccccc3C)CC2)c1	-14%	-30%	?	-18%	·	24
CC(NC(=O)c1ccc(S(=O)(=O)N(C)C)cc1)c1ccccc1 (stereo unspecified)	5%	-5%	79µM*	-15%	-7%[11.4 µM]	-5
CCn1c(-c2cc(Cl)ccc2OC)n[nH]c1=S	0%	0%	7.1µM*	20%	·	-12
CC(C)n1c(=S)[nH]c2ccccc21	-4%	-22%	79µM*	-19%	·	-15
CC(=O)c1cn(-c2ccc(Cl)cc2)c(=O)n(Cc2ccc(F)cc2)c1=O	-4%	-2%	-17%	42%	-4%	-1
O=C(CN1C(=O)COc2ccc(S(=O)(=O)N3CCOCC3)cc21)N1CCN(c2cccc(C(F)(F)F)c2)CC1	·	-14%	-24%	13%	·	·
Cc1cc(C)nc(Sc2ccc(C=O)cc2[N+](=O)[O-])n1	-17%	-21%	-15%	28%	-13%	3
COC1C=CO[C@@]2(C)Oc3c(C)c(O)c4c(O)c(c(C=NN5CCN(C)CC5)c(O)c4c3C2=O)NC(=O)/C(C)=C\C=CC(C)C(O)[C@@H](C)C(O)C(C)[C@H](OC(C)=O)C1C (stereo partly specified)	13µM*	·	·	·	·	·
CN(C)c1ccc(/C=C/C(=O)c2ccccc2)cc1[N+](=O)[O-]	-1%	14µM*	45µM*	?	?	-1
CCN1CCN(Cc2ccc(NC(=O)c3cc(NC(=O)c4cncc(-c5cccs5)c4)cc(OC)c3)cc2C(F)(F)F)CC1	·	35µM*	45µM*	?	?	-67*!
CN1c2ccc([N+](=O)[O-])cc2N(C)C1(C)c1ccccc1 (stereo unspecified)	·	8.9µM*	10µM*	10µM*	14µM*	-7
Cc1occc1C(=O)Nc1ccccc1NC(=O)c1ccoc1C	·	·	89µM*	-7%	·	?
O=C(Nc1ccc([N+](=O)[O-])cc1Cl)c1cc(Cl)cc(Cl)c1O	·	·	45µM*	-28%	·	·
COc1ccc(OC)c(/C=N/NC(=O)CN2CCSCC2)c1	?	56µM*	5.6µM*	?	2%	-4
CCCCN(C)c1nc(-c2ccco2)c2c(c1C#N)CC(C)(C)OC2	?	32%	89µM*	32%	11%	?
CCOc1ccc(-c2cc(NC(=O)Nc3cccc(C(C)=O)c3)c(C(=O)OC)s2)cc1	·	-3%	-11%	46%	·	·
CCCC(=O)N1c2ccccc2C(=C2SC(C(=O)OC)=C(C(=O)OC)S2)C(=S)C1(C)C	-11%	5.6µM*	-30%[11.4 µM]	14µM*	-1%	-4
Cc1ccc(C)c(OCCCNC2CCCC2)c1C	5%	?	0.79µM*	?	-10%	-6
SMILES	JMJD2E inh	BAZ2B inh	JMJD2A Tudor inh	HP1b binding inh	L3MBTL1 inh	PI5P4K alpha inh
COc1cc(/C=C2\SC(=O)N(c3ccccc3Cl)C2=O)cc([N+](=O)[O-])c1O	-13%	25µM*	35µM*	?	?	-53*
CN1CCN(C(CNC(=O)C(=O)Nc2ccc(F)cc2F)c2ccc3c(c2)OCO3)CC1 (stereo unspecified)	·	-8%	-16%	14%[57 µM]	·	·
COc1cc(CNn2cn[nH]c2=S)cc(Cl)c1OCc1ccc(F)cc1	3%	1%	-19%	18%	7%	9
O=C1Nc2ccccc2/C1=N\N=C\C1=C(N2CCOCC2)C(=C\c2ccccc2)/CC1	2%	7.1µM*	·	·	-10%	·
COc1ccc(-c2nc(CCNC(=O)c3cccs3)cs2)cc1OC	·	10%	-4%	50%[57 µM]	·	·
CCC(=O)Nc1nc(N)n(-c2ccccc2)n1	6%	?	-27%	17%	·	5
CCC1=NN2C(=N)/C(=C\c3ccc(OCCOc4ccccc4)c(OC)c3)C(=O)N=C2S1	·	-4%	·	·	2%	·
O=C(NCc1n[nH]c(=S)n1-c1cccc(C(F)(F)F)c1)c1ccco1	·	18%	13µM*	27%	·	-2
Cc1oc(-c2ccccc2)[n+]([O-])c1C	4%	-4%	-28%	11%	1%	-5
CC(=O)Nc1ccc2nc(SCC(=O)Nc3ccc(N4CCOCC4)c(Cl)c3)sc2c1	?	11µM*	-21%	22%	-8%	-14
COc1cccc(OCc2cc(/C=N/Nc3ccc(C(=O)O)cc3)ccc2OC)c1	?	56µM*	56µM*	16%	?	?
COc1ccccc1C1CCN(c2cc(O)ccc2[N+](=O)[O-])CC1	0%	25µM*	50µM*	?	-27%	-10
COc1cc(C(=O)N/N=C/c2ccc(OC)c(CN3CCN(c4ccc(F)cc4)CC3)c2)ccc1O	-14%	-70%	45µM*	-14%	·	0
COC(=O)C1=C(C)N=c2s/c(=C3\C(=O)Nc4ccccc43)c(=O)n2C1c1ccccc1 (stereo unspecified)	-9%	7.9µM*	·	·	?	·
